Bioassay records from PubChem BioAssay.
SRC2 inh – inhibits human steroid receptor coactivator 2; Q15596; HEK293 GAL4-SRC2 luciferase reporter, luminescence; inhibition, % at 9 µM; hit rate 0.17% among 370,000;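 active = inhibition above the mean inhibition of all tested compounds plus 3 SD, set per campaign, cut at about 52% in these data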;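 note: 0% = DMSO treated cells and 100% = cells given Gossypol at 36 µM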
SRC3 inh – inhibits human SRC3 coactivator; Q9Y6Q9; HEK293 GAL4-SRC3 luciferase reporter, luminescence; inhibition, % at 3.6 µM; hit rate 0.17% among 360,000;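 active = inhibition above a per-campaign cutoff, the mean of all compounds plus 3 SD, cut at about 60% in these data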;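 note: 0% = DMSO-treated cells and 100% = gossypol-treated cells at 36 µM; higher means less SRC3-driven luciferase light from the GAL4 reporter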
NR5A2 inv ag – NR5A2 inverse agonism in reporter assay; AID 602396; hit rate 0.13% among 360,000; inhibition, % at 3.6 µM; HEK293T StAR-luciferase reporter, LRH-1 transfected, 24 h; O00482;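 active = inhibition above the mean inhibition of all tested compounds plus 3 SD, cut at about 73% in these data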;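 note: 0% = DMSO wells and 100% = reporter-only cells lacking LRH-1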
Target sequence (O00482 whole entry, looked up): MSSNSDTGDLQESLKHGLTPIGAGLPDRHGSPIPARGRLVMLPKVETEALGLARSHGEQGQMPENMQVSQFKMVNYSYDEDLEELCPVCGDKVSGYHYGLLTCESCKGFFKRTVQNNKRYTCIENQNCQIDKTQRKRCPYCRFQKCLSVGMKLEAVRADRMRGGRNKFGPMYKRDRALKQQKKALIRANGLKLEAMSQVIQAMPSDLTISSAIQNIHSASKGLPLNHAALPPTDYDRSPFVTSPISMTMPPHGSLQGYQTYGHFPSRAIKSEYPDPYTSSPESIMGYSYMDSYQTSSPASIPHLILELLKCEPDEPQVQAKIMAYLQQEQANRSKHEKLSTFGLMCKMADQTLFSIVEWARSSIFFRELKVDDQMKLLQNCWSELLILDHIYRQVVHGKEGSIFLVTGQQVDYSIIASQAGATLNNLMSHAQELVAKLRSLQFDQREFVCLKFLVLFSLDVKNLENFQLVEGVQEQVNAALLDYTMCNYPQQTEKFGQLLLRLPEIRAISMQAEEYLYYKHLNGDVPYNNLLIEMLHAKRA
COUP-TFII inh – inhibitors of human COUP-TFII (NR2F2) | P24468 | HEK293T NGFI-A luciferase reporter, luminescence | inhibition, % at 8.6 µM | hit rate 0.7% among 370,000 | AID 686940;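 active = inhibition above a per-plate cutoff, mean inhibition of test wells between control levels plus 3 SD, cut at about 38% in these data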;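 note: cells cotransfected with COUP-TFII expression vector driving the NGFI-A reporter; 0% = median of COUP-TF2 test wells and 100% = reporter-only cells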
Gli-Sufu antag – antagonists of Gli-Sufu signaling | Sufu-KO-LIGHT fibroblasts, Gli luciferase reporter luminescence | inhibition, % at 5 µM | hit rate 0.74% among 340,000 | AID 588413;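 active = inhibition above about 55%, limit read from the data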;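 note: 0% = DMSO-treated cells and 100% = wells with medium but no cells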
NCOA1 inh – inhibitors of human steroid receptor coactivator 1 (SRC1) | Q15788 | HEK293 GAL4-SRC1 luciferase reporter, luminescence | inhibition, % at 3.6 µM | hit rate 0.12% among 360,000;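 active = inhibition above the campaign mean plus 3 SD, with each screening campaign given its own cutoff, cut at about 60% in these data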;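 note: 0% = DMSO treated cells and 100% = gossypol at 36 µM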
Gli antag conf – confirmation of Gli-SUFU pathway antagonists; shares compounds with Gli-Sufu antag; Sufu-KO-LIGHT cells, Gli luciferase reporter, luminescence; inhibition, % at 5 µM; hit rate 40% among 2,500; AID 602428;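 active = mean inhibition at 5 µM reaching about 45%, limit read from the data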;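 note: plate controls were DMSO-treated cells for no effect and wells lacking cells for full effect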
Gli cytotox – cytotoxicity counter-screen for Gli-SUFU antagonists. cytotoxicity, % at 5 µM. shares compounds with Gli-Sufu antag. hit rate 32% among 2,500. AID 651994. Sufu-KO-LIGHT cells cytotoxicity, ATP luminescence;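 active = mean cytotoxicity at 5 µM above about 25%, limit read from the data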;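 note: cells exposed to compound overnight for roughly 16 to 18 hours; plate controls were DMSO wells with cells for no effect and medium without cells for full effect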
Wnt3a cs – inhibits Wnt3a reporter, counter-screen for Gli-SUFU antagonists | shares compounds with Gli-Sufu antag | Wnt-LIGHT cells, Wnt3a-driven luciferase reporter, luminescence | inhibition, % at 6.25 µM | hit rate 20% among 2,500;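 active = mean inhibition above about 25%, limit read from the data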
Gal4-VP16 ctr – inhibits VP16 reporter, flagging COUP-TFII antagonist hits. shares compounds with COUP-TFII inh. inhibition, % at 8.5 µM. AID 687007. hit rate 25% among 2,500. HEK293 Gal4-VP16 luciferase reporter, luminescence; in the data active = inhibition above about 13%
NR2F2 inh conf – COUP-TFII (NR2F2) inhibition, confirmation assay | hit rate 45% among 2,500 | shares compounds with COUP-TFII inh | AID 687008 | HEK293 NGFI-A luciferase reporter, luminescence | inhibition, % at 8.5 µM;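 active = mean inhibition over three repeats above a set limit taken from the earlier primary screen, cut at about 38% in these data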;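 note: 100% = cells given the luciferase reporter alone without the COUP-TF2 vector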
The depositor's hits bear a star; nt = no result shown. A selection: hits, their analogues and other compounds. The true share with any hit is near 1.3%.

SMILES	SRC2 inh	SRC3 inh	NR5A2 inv ag	COUP-TFII inh	Gli-Sufu antag	NCOA1 inh	Gli antag conf	Gli cytotox	Wnt3a cs	Gal4-VP16 ctr	NR2F2 inh conf
COCC(C)n1c(C)cc(C(=O)COC(=O)c2cc(=O)[nH]c3ccccc23)c1C (centres undefined)	24.4	36.9	4.7	62.3*	50.7	33.4	69.0*	26.2*	80.8*	2.7	58.0*
Cc1ccc(NC(=O)COc2ccccc2C(N)=O)cc1S(=O)(=O)N1CCCCCC1	40.7	12.9	23.4	60.4*	50.3	12.5	48.4*	28.1*	-12.9	-6.9	46.2*
COc1cccc(CN(C)C(=O)c2cccc(S(=O)(=O)N3CCN(c4ccc(F)cc4)CC3)c2)c1OC	25.1	17.2	5.7	58.5*	51.2	7.5	50.0*	32.5*	-11.9	-1.8	38.8*
O=C(c1ccc(-c2ccccc2)cc1)C1CCCN(Cc2ccncc2)C1 (centres undefined)	-18.4	3.1	8.1	25.2	52.0	8.3	27.7	12.1	-38.7	nt	nt
CC(=O)c1cccc(NS(=O)(=O)c2ccc(-c3cnc(C4CC4)o3)cc2)c1	15.4	27.7	36.8	44.4*	55.0	16.1	49.2*	17.1	-8.3	2.7	47.1*
COc1ccccc1NC(=O)N1CCCC1C(=O)NCC1CCCO1 (centres undefined)	10.9	-6.3	14.0	-4.8	50.3	3.1	25.4	8.6	-7.1	nt	nt
N/C(=N\C(=O)OCc1ccccc1)N(CC#CC1=CCCCC1)CC1CC1	14.3	nt	nt	0.3	nt	nt	nt	nt	nt	nt	nt
C(=C\c1ccccc1)/CSc1nnc(Cc2cccs2)n1-c1ccccc1	18.7	nt	nt	3.8	nt	nt	nt	nt	nt	nt	nt
COC(=O)c1ccc(S(=O)(=O)N2CCC(NC(=O)Cc3cccc(C)c3)CC2)cc1	-16.1	nt	nt	-13.9	nt	nt	nt	nt	nt	nt	nt
CCOc1ccc(N=C(NN)c2ccc3ccccc3n2)cc1	38.1	44.2	15.8	39.8*	63.8*	43.3	73.2*	13.5	81.3*	-41.0	-13.6
Cc1cc(S(=O)(=O)NCc2ccncc2)c(C)cc1Br	20.0	25.6	41.8	61.4*	66.5*	11.3	62.4*	18.9	37.5*	7.3	56.0*
O=C(OC(c1ccccc1)c1nccc2ccccc12)c1ccccc1 (centres undefined)	61.3*	70.4*	75.6*	80.6*	64.6*	67.4*	78.7*	28.1*	91.6*	53.4*	86.8*
N#Cc1c(-c2cccc(Br)c2)cc(-c2cccnc2)nc1N	3.4	4.8	17.7	-32.0	53.3	3.8	19.9	-0.4	-21.2	nt	nt
COc1ccc(S(=O)(=O)Nc2ccc(Cc3ccncc3)cc2)cc1OC	21.9	19.8	5.7	28.9	14.9	7.0	nt	nt	nt	nt	nt
CC1(C)CC(N2CCCC2)=CC(=[N+]2CCCCC2)C1	8.5	30.2	52.8	55.8*	82.0*	43.4	84.9*	32.6*	41.6*	8.1	44.6*
CN(Cc1ccccc1)C(=O)OCc1cn(Cc2cc(F)cc(F)c2)nn1	-10.8	nt	nt	-2.4	nt	nt	nt	nt	nt	nt	nt
Cc1nn(-c2ccc(NC(=O)c3ccncc3)cc2)c(C)c1Cl	7.7	-9.8	28.6	67.4*	56.4*	22.7	45.4*	15.5	24.1	-6.4	58.0*
COc1ccc2c(c1)[nH]c1c(N3CCSCC3)ncnc12	8.8	26.4	17.9	18.9	14.8	-12.2	nt	nt	nt	nt	nt
Clc1ccc(-c2nnc(CSc3nnc(-c4cccs4)n3Cc3ccccc3)o2)cc1	25.0	21.4	41.1	50.7*	67.9*	27.2	66.4*	31.7*	9.9	8.1	47.1*
O=C(CN1C(=O)c2ccccc2S1(=O)=O)c1ccc(F)cc1	32.4	46.0	-15.9	39.6*	76.0*	13.7	82.9*	3.8	90.5*	-22.7	13.6
CS(=O)(=O)c1ccc(OC[C@@H](O)CN2CCC(C(O)(c3ccccc3)c3ccccc3)CC2)cc1	8.2	nt	nt	-20.7	nt	nt	nt	nt	nt	nt	nt
S=c1[nH]nc(-c2n[nH]c3c2CCC3)n1N=Cc1ccc(Br)s1	-11.5	nt	nt	-31.4	nt	nt	nt	nt	nt	nt	nt
O=C(C1CCCN(S(=O)(=O)c2ccccc2F)C1)N1CCN(Cc2ccccc2)CC1 (centres undefined)	2.7	nt	nt	-12.6	nt	nt	nt	nt	nt	nt	nt
Cc1nn(C(C)(C)C)c(C)c1/C=N/OC(=O)Nc1ccc(Cl)c(Cl)c1	70.2*	79.0*	24.6	68.8*	87.9*	60.0	88.8*	-7.8	102.8*	48.7*	84.2*
CCOC(=O)C1CCCN(CC(O)COc2ccccc2C(C)=O)C1 (centres undefined)	-0.8	13.8	-0.1	6.0	6.1	-20.6	nt	nt	nt	nt	nt
SMILES	SRC2 inh	SRC3 inh	NR5A2 inv ag	COUP-TFII inh	Gli-Sufu antag	NCOA1 inh	Gli antag conf	Gli cytotox	Wnt3a cs	Gal4-VP16 ctr	NR2F2 inh conf
CCCCOCC1CN(CCCC)S(=O)(=O)c2c(NCc3cc(OC)c(OC)c(OC)c3)cccc2O1 (centres undefined)	32.0	nt	nt	13.4	nt	nt	nt	nt	nt	nt	nt
COc1ccc(S(=O)(=O)N2CCCCCC2)cc1C(=O)N1CCCCC1	-11.4	-29.1	-23.1	-11.1	8.6	-69.8	nt	nt	nt	nt	nt
COc1cccc(/C=N/Nc2ncnc(N)c2[N+](=O)[O-])c1OC	nt	-48.0	-117.4	nt	-43.5	-65.0	nt	nt	nt	nt	nt
COC(=O)[C@]12C[C@H](CC(=O)NCC3CCCCC3)C(=O)N(Cc3cccc4ccccc34)C1=C[C@H](C1CCCC1)O[C@@H]2C	6.3	nt	nt	1.5	nt	nt	nt	nt	nt	nt	nt
Cc1ccc(S(=O)(=O)NCc2ccncc2)cc1	23.6	28.0	46.8	56.9*	70.7*	0.7	57.4*	33.5*	20.6	3.8	40.3*
CC(=O)Nc1ccc(N2C(=O)CSC2c2c(F)cccc2Cl)cc1 (centres undefined)	-26.1	9.7	-3.4	-5.3	52.2	7.4	9.2	12.9	-14.5	nt	nt
O=C(c1cc2sccc2n1Cc1ccc(F)cc1)N1CCN(c2nc3ccccc3s2)CC1	35.6	17.6	25.3	55.9*	63.8*	9.9	69.7*	26.6*	-16.4	4.4	29.4
Cc1nnsc1C(=O)NC1CCCc2c1cnn2-c1ccc(C(C)(C)C)cc1 (centres undefined)	37.2	22.8	41.9	65.2*	62.4*	11.5	58.9*	53.1*	-10.2	-2.0	66.2*
O=S(=O)(c1cc(F)ccc1F)N1CCN(c2ncnc3ccccc23)CC1	23.2	19.3	17.6	51.2*	59.0*	7.6	62.5*	58.2*	10.1	19.2*	52.6*
CCOc1ccc(CCNC(=O)c2ccc(Oc3ccccc3)cc2)cc1OCC	nt	nt	nt	23.8	nt	nt	nt	nt	nt	nt	nt
COc1ccc(-c2nsc3c(N4CCCCC4C)ncnc23)cc1 (centres undefined)	82.0*	88.6*	85.9*	96.9*	80.9*	89.0*	91.3*	47.2*	105.3*	88.3*	103.7*
